Among the data in PubChem BioAssay (NCI) are growth values, retold here.

Common to all, as to assay: NCI-60 one-dose screen, 48 h (100 = growth as untreated, 0 = no growth, -100 = all killed)
Holding throughout (conditions): 10 µM unless noted

For test [1], the system named is NCI-H23 lung.
The subject of test [2] is NCI-H226 lung.
Test [3] deals with NCI-H322M lung.
Test [4] deals with HOP-62 NSCLC.
Test [5] concerns NCI-H460 lung.
Test [6] has as its system HOP-92 NSCLC.
The test system of test [7] is NCI-H522 lung.
For test [8], the system named is A549/ATCC NSCLC.
Test [9] deals with 786-0 renal.
For test [10], the system named is COLO 205 colon.

Compounds without any hit were thinned out: in the full panel of roughly 83,000, 20% have a hit.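 Assay: single dose, 48 h. Readout: percent growth (0 = no net growth; negative = cell death). Active: <10.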 Values without a mark were called inactive. Calls of active or inactive are those of the source.

For the compound `O=C1Nc2c(C(=O)O)cccc2/C1=N/c1n[nH]c(=S)s1`, the growth in [1] is 87.8%; in test [2] it was 86.2%; in test [3], 95.6%; in test [4], 79.7%; in test [5], 93.4%; in test [6] it was 96.1%. Moreover, the growth in test [7] was 81.1%; in [8], 85.5%; in [9] it was 91.3%.
`C=C1CC[C@@H]2C(C)(C)[C@@H](O)CC[C@@]2(C)[C@@H]1COc1ccc2ccc(=O)oc2c1`: the growth in test [1] is 75.3%; in test [2], 66.1%; in test [3], 109%; in test [4], 103%; in [5] it was 87.8%; in test [6], 86.8%. Also, the growth in test [7] is 66.9%; in [8], 58.7%; in [9] it was 89.6%.
With `COc1ccc(/C=C2\COc3ccc(O)cc3C2=O)cc1`, the growth was 109% in test [1]; 104% in [2]; 100% in test [3]; 103% in test [4]; 104% in [5]; 110% in test [6]. The results for the growth in [7], in test [8] and in [9] were 37.7%, 97.8% and 92.2%, respectively.
Regarding `CC(C)CCN(CCC(C)C)CC(O)c1cc2c(c3ccccc13)CCCC2` (configuration not stated), the growth is 56.6% in test [1]; 70.2% in test [2]; 81.4% in [3]; 85.6% in test [4]; 75.3% in test [5]; 40.2% in test [6]. In addition, the growth was 56.7% in [7], 73.3% in test [8] and 88.8% in test [9].
With `CC1(C)NCCC[C@]2(C)[C@H]3CC[C@H]4[C@H]5[C@H](C(=O)/C=C/c6cccnc6)CCC[C@]5(CO)CC[C@@]4(C)[C@]3(C)CC[C@@H]12`, the growth in test [1] was 77.6%; in [2], 96.2%; in [3], 85.5%; in test [4] it was 97.3%; in [5] it was 10.9%; in test [6], 48.1%. In addition, the growth in [7] is 88%; in [8], 67%; in test [9], 83.8%; in test [10] it was -72.9% (active).
`COc1ccc(-c2nc3c(N)c(CO)cnc3s2)cc1`: the growth in test [1] is 86.7%; in test [2] it was 41.6%; in [3], 76%; in [4] it was 100%; in [5], 97.6%; in [6] it was 77%. For the same compound, the growth in [7] is 92.1%; in [8], 91.7%; in [9], 95%.
In the case of `CN1CCN(c2ccc(NC(=O)c3cncnc3Nc3ccc(OCc4cccc(F)c4)c(Cl)c3)cc2)CC1`, the growth in test [1] was 78%; in test [2], 94.9%; in test [3], 81.1%; in test [4], 33.1%; in [5], 5.33% (active); in test [6], 57.1%. For the same compound, the growth in [7] was 103%; in [8] it was 57%; in [9], 56%.
As to `Cc1n[nH]c2ccc(Br)cc2c1=O`, the growth was 98.3% in test [1]; 96.5% in [2]; 98.7% in [3]; 93.9% in test [4]; 110% in test [5]; 103% in test [6]. Besides, the growth in [7] is 83.6%; in [8], 99%; in [9], 102%.
With `O=[N+]([O-])c1cc(NS(=O)(=O)c2ccccc2)ccc1NS(=O)(=O)c1ccccc1`, the growth in test [1] is 112%; in test [2], 104%; in test [3], 135%; in test [4], 110%; in [5], 93.3%; in [6] it was 97.8%. The results for the growth in test [7], in test [8] and in [9] were 80.9%, 97.9% and 102%, respectively.
For the compound `COc1ccc(CNc2c3ccccc3nc3ccccc23)c(OC)c1`, the growth is 34.9% in test [1]; 46.3% in [2]; 40% in [3]; 47.2% in [4]; 16.6% in test [5]; -13.6% (active) in [6]. Further, the results for the growth in test [7], in test [8] and in test [9] were 40.6%, 35.2% and 39.1%, respectively.
On to `COc1ccc2[nH]cc(-c3nc(-c4c[nH]c5c(Cl)nccc45)cs3)c2c1`, for which the growth is 54.1% in test [1]; 40.3% in [2]; 72.2% in [3]; 61.2% in [4]; -3.62% (active) in test [5]; 56.2% in [6]. Besides, the figures for the growth in [7], in test [8] and in test [9] were 25.8%, 28.6% and 9.87% (active), respectively.
For `COc1cccc(-c2cc(-c3cccc(Cl)c3)c(C#N)c(=O)[nH]2)c1`, the growth is 86.7% in test [1]; 91.4% in test [2]; 89.5% in test [3]; 68.5% in [4]; 78.5% in test [5]; 51.7% in test [6]. The growth in test [7] was 62.2%; in test [8], 70.9%; in [9], 88.8%.
`CCN(CC)CCN1C(=O)c2c(c(C)c3c(oc4ccc(OC)cc43)c2C)C1=O`: the growth in test [1] is 97.9%; in test [2] it was 14.3%; in test [3], 95.2%; in test [4] it was 93.7%; in [5] it was 74.3%; in [6], 84.7%. In addition, the growth in [7] was 95%; in test [8] it was 94.5%; in [9] it was -30% (active).
For the compound `CCc1n(Cc2ccc3ccccc3n2)cc[n+]1Cc1ccc2ccccc2n1`, the growth in test [1] was 16%; in test [2], 48.4%; in test [3] it was 73.1%; in [4], 40.9%; in test [5] it was 34.8%; in test [6], -11.9% (active). Further, the growth in test [7] was -3.51% (active); in [8], 57.4%; in [9], 77.6%.
